Measured values: PubChem BioAssay (NCATS)
Results filed as inconclusive are left out. Active and inactive are the calls of the source. Calls come from the whole dose curve; as a rule, active = well fitted curve in the direction sought with a large enough effect; inconclusive = small, poorly fitted or top-dose-only effect, or another doubt; inactive = no such curve, though single readings can be large; an effect the other way counts as inactive or inconclusive.

How the values were obtained:
[1] = tested on: MCC-13; experiment: qHTS assay to identify novel small-molecules to repurpose for Merkel cell carcinoma treatment (AID 1296009); details: MCC and control cell lines, CellTiter-Glo viability, 72 h; series mostly up to 46 µM; note: nearly all actives have a fitted effect of over 60% in size
Method in brief: (§1)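 CellTiter-Glo luminescence after 72 hr compound exposure at 37 degree celsius gave cell viability. Libraries NPC and MIPE were run as 8- and 11-point dose responses; RLUs normalized to DMSO (negative) and no-cell (cytotoxicity) controls.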

[2] = tested on: MCC-26; experiment: as above; details: MCC and control cell lines, CellTiter-Glo viability, 72 h; series mostly up to 46 µM
Method in brief: as §1

[3] = tested on: MKL-1; experiment: as above; details: MCC and control cell lines, CellTiter-Glo viability, 72 h; series mostly up to 46 µM
Method in brief: as §1

[4] = tested on: UISO; experiment: as above; details: MCC and control cell lines, CellTiter-Glo viability, 72 h; series mostly up to 46 µM
Method in brief: as §1

[5] = tested on: C33A; experiment: Primary qHTS to identify gynecologic anti-cancer compounds using libraries of approved drugs and bioactive compounds (AID 1345084); details: Gynecologic cancer cell panel viability, ATPlite luminescence, 48 h; series mostly up to 57.5 µM; note: nearly all actives have a fitted effect of over 55% in size
Method in brief: (§2)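 Measured: luminescence after ATPlite addition (15 min, RT). Exposure: 48 h, 37 C, 5% CO2.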

[6] = tested on: CASKI; experiment: as above; details: Gynecologic cancer cell panel viability, ATPlite luminescence, 48 h; series mostly up to 57.5 µM
Method in brief: as §2

[7] = tested on: Es-2; experiment: as above; details: Gynecologic cancer cell panel viability, ATPlite luminescence, 48 h; series mostly up to 57.5 µM
Method in brief: as §2

[8] = tested on: HeLa; experiment: as above; details: Gynecologic cancer cell panel viability, ATPlite luminescence, 48 h; series mostly up to 57.5 µM
Method in brief: as §2

[9] = tested on: Hek293T; experiment: as above; details: Gynecologic cancer cell panel viability, ATPlite luminescence, 48 h, control line for the selectivity index; series mostly up to 57.5 µM
Method in brief: as §2

[10] = tested on: PA-1; experiment: as above; details: Gynecologic cancer cell panel viability, ATPlite luminescence, 48 h; series mostly up to 57.5 µM
Method in brief: as §2

[11] = tested on: Tov-21-G; experiment: as above; details: Gynecologic cancer cell panel viability, ATPlite luminescence, 48 h; series mostly up to 57.5 µM
Method in brief: as §2

[12] = tested on: Tov112D; experiment: as above; details: Gynecologic cancer cell panel viability, ATPlite luminescence, 48 h; series mostly up to 57.5 µM
Method in brief: as §2

[13] = tested on: CAOV3; experiment: as above; details: Gynecologic cancer cell panel viability, ATPlite luminescence, 48 h; series mostly up to 57.5 µM
Method in brief: as §2

[14] = tested on: JEG-3; experiment: as above; details: Gynecologic cancer cell panel viability, ATPlite luminescence, 48 h; series mostly up to 57.5 µM
Method in brief: as §2

[15] = tested on: OV90; experiment: as above; details: Gynecologic cancer cell panel viability, ATPlite luminescence, 48 h; series mostly up to 57.5 µM
Method in brief: as §2

[16] = tested on: SKOV3; experiment: as above; details: Gynecologic cancer cell panel viability, ATPlite luminescence, 48 h; series mostly up to 57.5 µM
Method in brief: as §2

[17] = Drug repurposing screens with cells derived from glioblastoma tumor samples (AID 1345199); details: GBM patient neurospheres viability, ATP luminescence, 48 h; note: nearly all actives have a fitted effect of over 40% in size
Method in brief: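 Primary testing used CD133+ neurospheres from four GBM patients, seven concentrations, 48 h exposure and ATP-based viability; confirmation added three slower-growing patient lines.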

[18] = tested on: WaGa; experiment: qHTS assay to identify novel small-molecules to repurpose for Merkel cell carcinoma treatment (AID 1296009); details: MCC and control cell lines, CellTiter-Glo viability, 72 h; series mostly up to 46 µM; note: nearly all actives have a fitted effect of over 60% in size
Method in brief: as §1

[19] = tested on: MKL-2; experiment: as above; details: MCC and control cell lines, CellTiter-Glo viability, 72 h; series mostly up to 46 µM
Method in brief: as §1

[20] = tested on: NIH3T3; experiment: as above; details: MCC and control cell lines, CellTiter-Glo viability, 72 h; at 44.8 µM (top of the series) unless noted
Method in brief: as §1

[21] = at 45.9 µM (top of the series), tumour line B
[22] = at 45.9 µM (top of the series), tumour line D
[23] = at 91.6 µM (top of the series), tumour line B
% is set by controls: 0 for no effect and ±100 for the full control effect; potency is the fitted concentration of half-maximal effect.

CC#C[C@]1(O)CC[C@H]2[C@@H]3C[C@H](C)C4=CC(=O)CC[C@]4(C)[C@H]3CC[C@@]21C
active: Potency [8] 6.31 µM | Potency [10] 25.1 µM
inactive: Potency [1] | Potency [2] | Potency [3] | Potency [4] | Potency [5] | Potency [6] | Potency [7] | Potency [9] | Potency [11] | Potency [12]

C[C@]12CC[C@H](O)CC1=CC[C@@H]1[C@@H]2CC[C@]2(C)C(=O)CC[C@@H]12
inactive: Potency [5] | Potency [13] | Potency [6] | Potency [7] | Potency [9] | Potency [14] | Potency [15] | Potency [10] | Potency [16] | Potency [11] | Potency [12] | activity, negative = cell killing [17, 21] -4.02%
active: Potency [8] 14.1 µM | Potency ([17]; tumour line A) 22.4 µM

CC[C@H]1C[C@@H]2C[C@H]3c4[nH]c5ccc(OC)cc5c4CCN(C2)[C@@H]13
active: Potency [18] 42.4 µM | Potency [15] 31.6 µM
inactive: Potency [1] | Potency [2] | Potency [5] | Potency [6] | Potency [7] | Potency [8] | Potency [9] | Potency [14] | Potency [16] | Potency [11] | Potency [12]

C#C[C@]1(O)CC[C@H]2[C@@H]3CCC4=CC(=O)CCC4=C3C=C[C@@]21CC
active: Potency ([17]; tumour line A) 10 µM
inactive: Potency [1] | Potency [2] | Potency [3] | Potency [5] | Potency [6] | Potency [7] | Potency [8] | Potency [9] | Potency [14] | Potency [15] | Potency [10] | Potency [16] | Potency [11] | Potency [12] | activity, negative = cell killing [17, 21] -22.9% | activity, negative = cell killing [17, 22] -22%

CC[n+]1c(-c2ccccc2)c2cc(N)ccc2c2ccc(N)cc21
active: Potency [3] 0.668 µM | Potency [19] 0.944 µM | Potency [4] 7.5 µM | Potency [18] 0.75 µM | Potency [5] 1.12 µM | Potency [13] 12.6 µM | Potency [6] 20 µM | Potency [15] 14.1 µM | Potency [10] 1.26 µM | Potency [11] 15.8 µM | Potency [12] 1.41 µM

CN(C)CCc1c[nH]c2ccc(O)cc12
inactive: Potency [1] | Potency [3] | outcome [20] inactive [at 92 µM] | Potency [5] | Potency [6] | Potency [7] | Potency [8] | Potency [9] | Potency [14] | Potency [15] | Potency [10] | Potency [16] | Potency [11] | Potency [12] | activity, negative = cell killing [17, 23] -5.09% | activity, negative = cell killing ([17]; at 91.6 µM (top of the series), tumour line D) -23.3%
active: Potency [4] 53.4 µM

Oc1ccc([C@H]2CNCc3c2ccc(O)c3O)cc1O
inactive: Potency [1] | Potency [2] | Potency [4] | Potency [5] | Potency [13] | Potency [6] | Potency [7] | Potency [8] | Potency [9] | Potency [14] | Potency [15] | Potency [10] | Potency [16] | Potency [11] | Potency [12] | activity, negative = cell killing [17, 21] -19.9% | activity, negative = cell killing [17, 22] -11.1% | activity, negative = cell killing ([17]; at 46 µM (top of the series), tumour line A) -27.2%
active: Potency [19] 13.3 µM

CCO[C@H]1O[C@@H]2OC3(C)CC[C@H]4[C@H](C)CC[C@@H]([C@H]1C)[C@@]24OO3
inactive: Potency [1] | Potency [2] | Potency [3] | Potency [5] | Potency [6] | Potency [7] | Potency [8] | Potency [14] | Potency [15] | Potency [10] | Potency [16] | Potency [11] | Potency [12]
active: Potency [18] 18.8 µM

NC1(c2ccccc2)CCCCC1
active: Potency ([17]; tumour line A) 63.1 µM
inactive: Potency [1] | Potency [2] | Potency [3] | Potency [4] | Potency [13] | Potency [6] | Potency [7] | Potency [9] | Potency [14] | Potency [15] | Potency [10] | Potency [11] | activity, negative = cell killing [17, 23] -7.4%
